Key:
Assay type in all cases: functional
Plasmodium falciparum [1] = assay: GSK_TCMDC: Inhibition of Plasmodium falciparum 3D7 in whole red blood cells, using parasite LDH activity as an index of growth. Test compounds present at 2uM
Plasmodium falciparum [2] = assay: GSK_TCMDC: Inhibition of Plasmodium falciparum Dd2 in whole red blood cells, using parasite LDH activity as an index of growth. Test compounds present at 2uM
HepG2 = assay: GSK_TCMDC: Percent inhibition of human HepG2 cell line. Test compounds present at 10uM.

Compound	Inhibition (Plasmodium falciparum [1])	Inhibition (Plasmodium falciparum [2])	Inhibition (HepG2)
COc1ccc(NC(=O)/C=C/c2ccc(-c3ccc(-c4noc(C)n4)cc3)cc2)cc1OCCN(C)C.O=C(O)C(=O)O	81%	31%	14%
COc1cc(C(=O)NC2CCN(Cc3ccccc3)CC2)ccc1-c1nc2cc(Cl)c(C)cc2[nH]1	99%	97%	0%
CC(C)CNCc1cccc(-c2cccc(CN(CCN(C)C)C(=O)Nc3ccccc3)c2)c1.O=C(O)C(F)(F)F	99%	62%	34%
O=C(/C=C/c1ccc(Cl)c(Cl)c1)NCCCCCCN1CCN(C(=O)Nc2ccc(Cl)c(Cl)c2)CC1	88%	0%	23%
Oc1c(Br)cc2oc3c(c2c1CNCc1ccccc1)CCCC3	99%	74%	0%
CCN(CC)CCN(Cc1ccc(-c2ccc(C(F)(F)F)cc2)cc1)C(=O)Cn1c(CCc2ccc(F)cc2)nc(=O)c2sccc21.O=C(O)C(O)C(O)C(=O)O	99%	90%	100%
COc1cc(Cc2cnc(N)nc2N)ccc1OCc1cccc(Oc2ccccc2)c1	84%	21%	18%
CCc1ccc(N2C(=O)C3C(Cc4ccc(OC(C)(C)C)cc4)NC4(C(=O)N(Cc5ccccc5)c5ccc(F)cc54)C3C2=O)cc1 (stereo not drawn)	96%	49%	9%
Cc1cccc2nc(-c3ccc(-c4cccc(NC(=O)C(C)CN5CCN(C)CC5)c4)cc3)[nH]c12 (stereo not drawn)	98%	51%	5%
Cc1cc(Nc2ccccc2)nc(Nc2ccccc2C)n1.Cl	85%	27%	8%
O=C(NCc1ccc(Cl)c(Cl)c1)c1ccc(-c2nc3ccc(Cl)cc3[nH]2)cc1	96%	22%	20%
CN1CCCC1CCNc1ncc2c(-c3ccc(NC(=O)Nc4cc(C(F)(F)F)ccc4F)cc3)nn(C)c2n1.O=C(O)C(F)(F)F (stereo not drawn)	96%	72%	74%
N#Cc1ccc(-c2ccc(C(=O)NCCCCN3CCC(n4cnc5ccccc54)CC3)cc2)cc1	94%	2%	15%
Fc1ccc2[nH]c(-c3cccc(-c4cccc(CNCCc5ccncc5)c4)c3)nc2c1.O=C(O)C(F)(F)F	100%	88%	22%
N#Cc1cccc(NC(=O)Nc2ccc(CC(=O)N3CCc4cc(Cl)c(N5CCN(C/C=C/c6ccccc6)CC5)cc43)cc2)c1	91%	61%	0%
COCCNCc1nc(-c2ccc3c(Nc4ccc(Cl)cc4F)ccnc3c2)cs1	100%	100%	0%
O=C(Nc1ccc(-c2cccc(-c3nc4cc(F)ccc4[nH]3)c2)cc1)c1cnn2cccnc12	98%	25%	10%
Cc1cccc2nc(-c3cccc(-c4ccc(NC(=O)c5cccc(C(N)=O)c5)cc4)c3)[nH]c12	100%	61%	25%
Cl.N=C(NCCCc1ccccc1)c1cccc(C(=N)NCCCc2ccccc2)n1	98%	0%	44%
CCN(CC)CCN(Cc1ccc(-c2ccc(C(F)(F)F)s2)cc1)C(=O)Cn1c(CCc2cccc(F)c2F)nc(=O)c2ccccc21.O=C(O)C(O)C(O)C(=O)O	94%	31%	43%
Cc1cc(Cl)c(S(=O)(=O)NC2CCCC2)cc1OCC(=O)NC1CCCCC1	97%	91%	19%
CC(=O)Nc1ccc(C(=O)Nc2cccc(-c3cccc(-c4nc5cccc(C)c5[nH]4)c3)c2)cn1	100%	100%	16%
c1ccc(-c2cc(NCCCn3ccnc3)nc(-c3cccnc3)n2)cc1	84%	6%	15%
CN1CC=C(c2csc3ccc(NC(=O)Nc4ccc(-c5ccncc5)c5ccccc45)cc23)CC1	93%	99%	20%
O=C(Cc1ccccc1)NC(c1ccco1)c1cc(Cl)c2cccnc2c1O (stereo not drawn)	89%	93%	44%
CN1CCC(N(Cc2ccc(-c3ccc(C(F)(F)F)cc3)cc2)C(=O)Cn2cc(Cc3cnn(C)c3)c(=O)nc2SCc2cccc(F)c2F)CC1.O=C(O)C(O)C(O)C(=O)O	88%	91%	68%

— ChEMBL document CHEMBL1157539, “Thousands of chemical starting points for antimalarial lead identification” (Nature, 2010)
